Assay results: PubChem BioAssay AID1159580 (chemical genetic matrix, 2015)
Values joined by “and” are separate entries in the source; they are usually repeats but may differ in a detail not shown here. Equal values may be shown once. In all, about 5,500 compounds went through this assay and about 2,000 (36%) were called active. Another 18% or so got no clear call; they are omitted. Cut-off read from the data, not from the text of the source: active = normalized growth mostly below about 0.91 (no sharp cut-off); inconclusive = no clear call, values can overlap the other calls; inactive = mostly above about 0.92. Some of the results follow.

Experiment: chemical genetic growth profiling, strain panel (AID 1159580);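 note: tested at 20 µM; growth read once vehicle control cultures reached saturation at 30 °C; 1 = growth at the plate median or of vehicle wells; lower values mean less growth of the strain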
Details: S. cerevisiae deletion strains, growth OD

Measured: normalized growth

C=C1C2CC[C@@]3(C)[C@H](c4ccoc4)OC(=O)C[C@]13O[C@H]1CC(=O)C(C)(C)[C@H](C(O)C(=O)OC)[C@@]21C (some centres undefined)
inactive: locus YAL021C, strain ccr4, stronger effect = lower value 1.06 | locus YAL026C, strain drs2, stronger effect = lower value 0.995 | locus YAL030W, strain snc1, stronger effect = lower value 0.995 | locus YBL061C, strain skt5, stronger effect = lower value 0.985 | locus YBR009C, strain hhf1, stronger effect = lower value 1.05 | locus YBR021W, strain FUR4, stronger effect = lower value 0.993 | locus YBR023C, strain chs3, stronger effect = lower value 1.01 | locus YBR171W, strain sec66, stronger effect = lower value 0.994 | locus YBR229C, strain ROT2, stronger effect = lower value 1 | locus YBR231C, strain swc5, stronger effect = lower value 0.993 | locus YBR279W, strain paf1, stronger effect = lower value 1 | locus YCL011C, strain gbp2, stronger effect = lower value 1.02 | locus YCL016C, strain dcc1, stronger effect = lower value 1.01 | locus YCL029C, strain bik1, stronger effect = lower value 1.01 | locus YCL061C, strain MRC1, stronger effect = lower value 1 | locus YCL069W, strain vba3, stronger effect = lower value 0.997 | locus YCR088W, strain abp1, stronger effect = lower value 0.999 | locus YDL005C, strain med2, stronger effect = lower value 0.989 | locus YDL035C, strain GPR1, stronger effect = lower value 1.01 | locus YDL040C, strain nat1, stronger effect = lower value 0.998 | locus YDL074C, strain BRE1, stronger effect = lower value 1.02 | locus YDL101C, strain DUN1, stronger effect = lower value 1.01 | locus YDL134C, strain PPH21, stronger effect = lower value 1.01 | locus YDL185W, strain tfp1, stronger effect = lower value 1.01 | locus YDL192W, strain arf1, stronger effect = lower value 1.01 | locus YDR001C, strain nth1, stronger effect = lower value 1.02 | locus YDR069C, strain doa4, stronger effect = lower value 0.99 | locus YDR101C, strain arx1, stronger effect = lower value 0.994 | locus YDR137W, strain rgp1, stronger effect = lower value 0.959 | locus YDR159W, strain sac3, stronger effect = lower value 0.995 | locus YDR162C, strain NBP2, stronger effect = lower value 1.02 | locus YDR195W, strain ref2 0.961 | locus YDR297W, strain sur2, stronger effect = lower value 1.02 | locus YDR318W, strain mcm21, stronger effect = lower value 1.01 | locus YDR334W, strain swr1, stronger effect = lower value 0.997 | locus YDR335W, strain msn5, stronger effect = lower value 1.01 | locus YDR388W, stronger effect = lower value 1.01 | locus YDR392W, strain spt3, stronger effect = lower value 0.958 | locus YDR502C, strain sam2, stronger effect = lower value 1.02 | locus YEL003W, strain gim4, stronger effect = lower value 1 | locus YEL037C, strain rad23, stronger effect = lower value 1 | locus YEL061C, strain CIN8 (second series), stronger effect = lower value 0.996 | locus YER015W, strain faa2, stronger effect = lower value 1 | locus YER016W, strain bim1, stronger effect = lower value 0.997 | locus YER110C, stronger effect = lower value 1.01 | locus YER111C, strain swi4, stronger effect = lower value 0.994 | locus YER155C, strain BEM2 (second series), stronger effect = lower value 0.983 | locus YER155C, strain BEM2, stronger effect = lower value 0.994 | locus YER167W, strain BCK2, stronger effect = lower value 1.01 | locus YFR010W, strain ubp6, stronger effect = lower value 0.976 | locus YGL078C, strain dbp3, stronger effect = lower value 1.02 | locus YGL086W, strain mad1, stronger effect = lower value 1.01 | locus YGL167C, strain pmr1, stronger effect = lower value 1 | locus YGL173C, strain kem1, stronger effect = lower value 1 | locus YGL227W, strain vid30, stronger effect = lower value 0.991 | locus YGL240W, strain doc1, stronger effect = lower value 0.989 | locus YGL248W, strain PDE1, stronger effect = lower value 1.01 | locus YGL253W, strain hxk2, stronger effect = lower value 0.99 | locus YGR078C, strain PAC10, stronger effect = lower value 1.01 | locus YGR135W, strain pre9, stronger effect = lower value 1.02 | locus YGR252W, strain gcn5, stronger effect = lower value 1.01 | locus YHR013C, strain ard1, stronger effect = lower value 1.01 | locus YHR027C, strain rpn1, stronger effect = lower value 0.991 | locus YHR030C, strain SLT2, stronger effect = lower value 0.963 | locus YHR079C, strain IRE1 (second series), stronger effect = lower value 1.01 | locus YHR079C, strain IRE1, stronger effect = lower value 0.98 | locus YHR094C, strain hxt1, stronger effect = lower value 1.02 | locus YHR129C, strain ARP1, stronger effect = lower value 1 | locus YHR142W, strain chs7, stronger effect = lower value 1.01 | locus YHR200W, strain rpn10, stronger effect = lower value 1.02 | locus YIL066C, strain RNR3, stronger effect = lower value 1.02 | locus YIL073C, strain SPO22, stronger effect = lower value 1.03 | locus YIL125W, strain kgd1, stronger effect = lower value 1 | locus YIR030C, strain dcg1, stronger effect = lower value 1.01 | locus YJL092W, strain hpr5, stronger effect = lower value 1 | locus YJL095W, strain BCK1 (second series), stronger effect = lower value 1.01 | locus YJL095W, strain BCK1, stronger effect = lower value 1.02 and 0.96 | locus YJL115W, strain asf1, stronger effect = lower value 0.995 | locus YJL129C, strain trk1, stronger effect = lower value 0.976 | locus YJL134W, strain LCB3, stronger effect = lower value 1.01 | locus YJL154C, strain vps35, stronger effect = lower value 0.995 | locus YJL164C, strain tpk1, stronger effect = lower value 1.03 | locus YJL166W, strain qcr8, stronger effect = lower value 1.02 | locus YJL168C, strain set2, stronger effect = lower value 1.01 | locus YJL187C, strain SWE1 (second series), stronger effect = lower value 1.01 | locus YJL187C, strain SWE1, stronger effect = lower value 1 | locus YJR043C, strain POL32, stronger effect = lower value 0.999 | locus YJR066W, strain TOR1, stronger effect = lower value 0.932 | locus YJR075W, strain HOC1, stronger effect = lower value 1.01 | locus YKL009W, strain mrt4, stronger effect = lower value 0.992 | locus YKL068W, stronger effect = lower value 1.01 | locus YKL085W, strain MDH1 (second series), stronger effect = lower value 1.01 | locus YKL085W, strain MDH1, stronger effect = lower value 1.01 | locus YKL160W, strain elf1, stronger effect = lower value 1.02 | locus YKL190W, strain CNB1, stronger effect = lower value 1 | locus YKR001C, strain vps1, stronger effect = lower value 1.01 | locus YKR026C, strain gcn3, stronger effect = lower value 0.994 | locus YKR091W, strain srl3, stronger effect = lower value 1 | locus YLL001W, strain dnm1, stronger effect = lower value 0.969 | locus YLL026W, stronger effect = lower value 1 | locus YLL041C, strain sdh2, stronger effect = lower value 1 | locus YLR027C, strain aat2, stronger effect = lower value 0.983 | locus YLR039C, strain RIC1, stronger effect = lower value 1.05 | locus YLR058C, strain SHM2, stronger effect = lower value 1.02 | locus YLR102C, strain apc9, stronger effect = lower value 1.01 | locus YLR113W, strain HOG1, stronger effect = lower value 1.01 | locus YLR221C, strain rsa3, stronger effect = lower value 0.976 | locus YLR258W, strain gsy2, stronger effect = lower value 1.01 | locus YLR262C, strain YPT6 (second series), stronger effect = lower value 1.01 | locus YLR262C, strain YPT6, stronger effect = lower value 1.02 | locus YLR268W, strain sec22, stronger effect = lower value 1 | locus YLR320W, strain mms22, stronger effect = lower value 0.982 | locus YLR342W, strain FKS1 (second series), stronger effect = lower value 0.996 | locus YLR342W, strain FKS1, stronger effect = lower value 0.99 | locus YLR357W, strain rsc2, stronger effect = lower value 0.975 | locus YLR370C, strain arc18, stronger effect = lower value 1.01 | locus YLR371W, strain rom2, stronger effect = lower value 1.02 | locus YLR384C, strain iki3, stronger effect = lower value 0.984 | locus YLR418C, strain cdc73, stronger effect = lower value 1.02 | locus YML016C, strain PPZ1, stronger effect = lower value 1.01 | locus YML032C, strain rad52, stronger effect = lower value 1.01 | locus YML120C, strain ndi1, stronger effect = lower value 1.01 | locus YML124C, strain tub3, stronger effect = lower value 1.01 | locus YMR058W, strain fet3, stronger effect = lower value 0.99 | locus YMR078C, strain ctf18, stronger effect = lower value 1.02 | locus YMR125W, strain sto1, stronger effect = lower value 0.983 | locus YMR129W, stronger effect = lower value 0.998 | locus YMR205C, strain PFK2, stronger effect = lower value 1.03 | locus YMR223W, strain ubp8, stronger effect = lower value 1.01 | locus YMR231W, strain pep5, stronger effect = lower value 0.998 | locus YMR307W, strain GAS1, stronger effect = lower value 1.01 | locus YNL067W, strain RPL9B, stronger effect = lower value 1.01 | locus YNL071W, strain lat1, stronger effect = lower value 1.02 | locus YNL128W, strain TEP1, stronger effect = lower value 1.01 | locus YNL153C, strain GIM3, stronger effect = lower value 1.01 | locus YNL183C, strain NPR1, stronger effect = lower value 0.945 | locus YNL209W, strain ssb2, stronger effect = lower value 1.01 | locus YNL233W, strain BNI4, stronger effect = lower value 1 | locus YNL248C, strain rpa49, stronger effect = lower value 0.959 | locus YNL250W, strain rad50, stronger effect = lower value 1 | locus YNL271C, strain bni1, stronger effect = lower value 1.01 | locus YNL298W, strain CLA4, stronger effect = lower value 1.01 | locus YNL307C, strain MCK1, stronger effect = lower value 1.02 | locus YNL322C, strain KRE1 (second series), stronger effect = lower value 1 | locus YNR049C, strain mso1, stronger effect = lower value 0.995 | locus YNR052C, strain pop2, stronger effect = lower value 1.01 | locus YOL006C, strain TOP1, stronger effect = lower value 1.03 | locus YOL012C, strain htz1 1.49 | locus YOL147C, strain pex11, stronger effect = lower value 1.01 | locus YOR001W, strain rrp6, stronger effect = lower value 0.953 | locus YOR061W, strain CKA2, stronger effect = lower value 1.01 | locus YOR069W, strain VPS5, stronger effect = lower value 1.01 | locus YOR070C, strain gyp1, stronger effect = lower value 0.99 | locus YOR080W, strain dia2, stronger effect = lower value 1 | locus YOR083W, strain WHI5, stronger effect = lower value 1.04 | locus YOR106W, strain vam3, stronger effect = lower value 1.02 | locus YOR136W, strain idh2, stronger effect = lower value 1.01 | locus YOR144C, strain elg1, stronger effect = lower value 1 | locus YOR184W, strain ser1, stronger effect = lower value 1.02 | locus YOR231W, strain MKK1, stronger effect = lower value 0.983 | locus YOR265W, strain rbl2, stronger effect = lower value 1.01 | locus YOR270C, strain vph1, stronger effect = lower value 0.995 | locus YOR290C, strain snf2, stronger effect = lower value 1.03 | locus YOR316C, strain cot1, stronger effect = lower value 1.01 | locus YPL051W, strain arl3, stronger effect = lower value 0.984 | locus YPL078C, strain atp4, stronger effect = lower value 1.02 | locus YPL106C, strain sse1, stronger effect = lower value 1.05 | locus YPL240C, strain hsp82, stronger effect = lower value 0.998 | locus YPL256C, strain CLN2, stronger effect = lower value 0.981 | locus YPR119W, strain clb2, stronger effect = lower value 1.01 | locus YPR141C, strain kar3, stronger effect = lower value 1 | locus YPR163C, strain tif3, stronger effect = lower value 1.01 | locus YPR167C, strain met16, stronger effect = lower value 1.01 | strain wtn01, stronger effect = lower value 1
